{"source": "ChEMBL document CHEMBL3988442", "about": "“University of Dundee, Small-Polar-MMV Screening Library” (2021)", "note": "Screen size: about 48,000 compounds; about 13,000 (27%) showed an effect of 50% or more. The list shows a part of the results."}
{"tested_on": "Wolbachia pipientis", "assay": "Anti-Wolbachia Cell-Based Screen", "assay_type": "functional", "parameters": "scale not given: in the data most compounds retested in dose-response had high values", "conditions": "5 µM", "units": {"Percent Effect": "%"}}
{"smiles": "Cn1nc(C2CN(C(=O)c3cscn3)C2)c2nccnc21", "Percent Effect": -8.374}
{"smiles": "O=C(c1cccc2c1OCO2)N1CCCC(n2cccn2)C1", "note": "(stereo not given)", "Percent Effect": 2.187}
{"smiles": "Cc1n[nH]c(C)c1Sc1ccccc1NC(=O)N1CCOCC1", "Percent Effect": -5.626}
{"smiles": "O=C(N1CCOCC1)N1CCc2ncnc(NC3CCC3)c2CC1.O=C(O)C(F)(F)F", "Percent Effect": 91.29}
{"smiles": "CCc1nc(C)c(C(=O)N2CCCN(Cc3cnn(C)c3)CC2)s1", "Percent Effect": -6.859}
{"smiles": "CC1=Nc2c(c(=O)[nH]n2C2CCCC2)C(c2cccnc2)S1", "note": "(stereo not given)", "Percent Effect": 106.9}
{"smiles": "Cc1nn(C)c(Cl)c1CNCc1ccc(OCC(N)=O)cc1", "Percent Effect": 6.399}
{"smiles": "Cc1[nH]ccc1C(=O)N1CCC2(CC1)c1nc[nH]c1CCN2S(C)(=O)=O", "Percent Effect": -18.24}
{"smiles": "Cc1ccc(Cl)c2c1C1(NC(=O)c3cccnc3N1)C(=O)N2", "note": "(stereo not given)", "Percent Effect": -5.673}
{"smiles": "Cc1c(NCc2ccc(C#N)cc2)cccc1S(=O)(=O)NC1CC1", "Percent Effect": -7.698}
{"smiles": "Cc1cc(CN2CCN(C(=O)CCc3cccc(F)c3F)CC2)on1", "Percent Effect": -11.44}
{"smiles": "Cc1nc2n(n1)CCN(S(=O)(=O)c1ccc(Cl)cc1)C2", "Percent Effect": -10.09}
{"smiles": "CC(C)c1ccc(C(C)NC(=O)N2CCC(n3cncn3)CC2)cc1", "note": "(stereo not given)", "Percent Effect": -4.399}
{"smiles": "Cc1ccccc1C(=O)N1CCOC2(CNCCOC2)C1", "note": "(stereo not given)", "Percent Effect": -17.32}
{"smiles": "N#CCCNC(=O)CN1CC(n2cccn2)C1", "Percent Effect": 139.2}
{"smiles": "CC(NCCn1cccn1)c1ccc(F)cc1F", "note": "(stereo not given)", "Percent Effect": 14.02}
{"smiles": "Cc1nc(CNC(=O)CC2C(=O)NCCN2CCC(C)C)n[nH]1", "note": "(stereo not given)", "Percent Effect": 13.35}
{"smiles": "Cc1ncsc1CN1C[C@@H](O)[C@](O)(CNC(=O)c2ccccn2)C1", "Percent Effect": 100.8}
{"smiles": "CC(SCc1ccc(Br)c2cccnc12)C(N)=O", "note": "(stereo not given)", "Percent Effect": -7.187}
{"smiles": "N#Cc1ccc(OC2CCN(C(=O)c3ccc(Br)o3)CC2)nc1", "Percent Effect": 22.17}
{"smiles": "Nc1ncccc1C(=O)NCc1ccc(Br)cc1", "Percent Effect": 135.9}
{"smiles": "CCN(CC)c1ncc2c(c1C(=O)O)CCN(C1CCOC1)C2.O=C(O)C(F)(F)F", "note": "(stereo not given)", "Percent Effect": 12.85}
{"smiles": "CCNc1ncc(C(=O)NCCc2csc(CSC)n2)cn1", "Percent Effect": -1.673}
{"smiles": "CC1=N[C@@]2(CC[C@@H]3CN(Cc4ccccc4F)C[C@@H]32)C(=O)N1CC1CC1.O=C(O)C(F)(F)F", "Percent Effect": -0.009519}
{"smiles": "Cc1cc(CSCc2ccccn2)on1", "Percent Effect": -5.175}
{"smiles": "COCC1c2nnn(CC3CC3)c2CCN1C(=O)c1cc(C)on1", "note": "(stereo not given)", "Percent Effect": 18.93}
{"smiles": "CCN1CC2(CCN(CC3COCCO3)CC2)OC1=O", "note": "(stereo not given)", "Percent Effect": -23.81}
{"smiles": "CCCc1n[nH]c(C2CN(C(=O)c3ccc(C)[nH]c3=O)CCO2)n1", "note": "(stereo not given)", "Percent Effect": 101.9}
{"smiles": "NCCc1c(-c2ccccc2)[nH][nH]c1=O.O=C(O)C(=O)O", "Percent Effect": 104.8}
{"smiles": "O=C(Cn1ccc2ccccc21)N1CCC(Oc2ncccc2Br)CC1", "Percent Effect": 10.7}
{"smiles": "CCN(C)C(=O)CN1CCC(c2cc(N3CCOCC3)nc(C)n2)CC1", "Percent Effect": 11.68}
{"smiles": "CC(C)NC(=O)N1CCN(CC2CC2)CC2(CC(=O)N(C)C2)C1.O=C(O)C(F)(F)F", "note": "(stereo not given)", "Percent Effect": 10.52}
{"smiles": "Cc1sc2ncnc(N3CCCC3Cn3cccn3)c2c1C", "note": "(stereo not given)", "Percent Effect": 126.3}
{"smiles": "c1c[nH]c(CN2CCCC(Cc3ccc(NC4CCCC4)nn3)C2)n1", "note": "(stereo not given)", "Percent Effect": 81.53}
{"smiles": "CS(=O)(=O)N1C[C@@H]2OCC(=O)N(CC3CC3)[C@@H]2C1", "Percent Effect": -6.528}
{"smiles": "O=C(CN1CC(n2cccn2)C1)NCCCN1CCCC1=O", "Percent Effect": 95.99}
{"smiles": "Cc1cccc(N2CCN(CCC(=O)NCc3ccc(C)s3)CC2)c1", "Percent Effect": 3.46}
{"smiles": "CN(Cc1ccc(Cl)s1)C(=O)NCc1nnc2n1CCC2", "Percent Effect": 3.09}
{"smiles": "COC(=O)C(C)(C)NC(=O)c1cnc(C(C)(C)C)s1", "Percent Effect": -1.472}
{"smiles": "O=C(C1CCC2(CCN(c3nncs3)CC2)CO1)N1CCCC1.O=C(O)C(F)(F)F", "note": "(stereo not given)", "Percent Effect": -6.023}
{"smiles": "CCS(=O)(=O)N1Cc2nccn2CC(Cn2cccn2)C1", "note": "(stereo not given)", "Percent Effect": 103.5}
{"smiles": "O=C(Cn1ccc(=O)c2ccccc21)Nc1cnccc1O", "Percent Effect": 11.9}
{"smiles": "Cc1nc(N2CCOCC2)nc2c1CCN(C(=O)C1(C#N)CC1)CC2", "Percent Effect": -22.43}
{"smiles": "Cc1nc(CN2CCCC(CCc3ccccc3C(F)(F)F)C2)co1", "note": "(stereo not given)", "Percent Effect": 3.253}
{"smiles": "CCN(CC(F)(F)F)C(=O)C1CCCN(Cc2ccno2)C1", "note": "(stereo not given)", "Percent Effect": -5.798}
{"smiles": "COc1ccc2[nH]c(C(=O)NCC3(N)CCCC3)cc2c1", "Percent Effect": 112.8}
{"smiles": "CS(=O)(=O)Cc1nc(CN2CCCc3sccc3C2)cs1", "Percent Effect": 11.89}
{"smiles": "CCOc1ccccc1-c1noc(CN2CCN(CCOC)CC2)n1", "Percent Effect": 9.475}
{"smiles": "CNCc1cc(F)ccc1Oc1ccc(F)cc1F", "Percent Effect": 116}
{"smiles": "COCCN1CCCc2sc(C(=O)NCC3CCCO3)nc21", "note": "(stereo not given)", "Percent Effect": 104.4}
{"smiles": "COc1ccc(F)cc1-c1nc2c([nH]1)c(C1CC1)nn2C", "Percent Effect": 5.431}
{"smiles": "CC(C)Oc1ccc(CNC(=O)C2CCS(=O)(=O)C2)cn1", "note": "(stereo not given)", "Percent Effect": 23.43}
{"smiles": "CSc1cc(CNC(=O)CCOc2ccccc2C)ccn1", "Percent Effect": 2.605}
{"smiles": "O=C(CCc1ccc2c(c1)OCO2)Nc1cccnc1-n1cncn1", "Percent Effect": 6.275}
{"smiles": "CC(=O)Nc1cccc(Cn2nc(C)nc2C)c1", "Percent Effect": 5.981}
{"smiles": "O=C(CCS(=O)(=O)C1CCCC1)NCCc1ccc2c(c1)OCCO2", "Percent Effect": -0.351}
{"smiles": "c1ccc(OCCN2CCCC(c3noc(C4CC4)n3)C2)cc1", "note": "(stereo not given)", "Percent Effect": -2.8}
{"smiles": "COc1cccc(NC(=O)NCc2cnn(C)c2)c1", "Percent Effect": 90.55}
{"smiles": "CN(Cc1ccccn1)C(=O)c1nn(C)c2c1CCN(CC1CC1)C2.O=C(O)C(F)(F)F.O=C(O)C(F)(F)F.O=C(O)C(F)(F)F", "Percent Effect": -10.9}
{"smiles": "O=S(=O)(c1ccc(F)cc1)n1cc(Cl)cn1", "Percent Effect": 120.8}
{"smiles": "CCC(CO)N(Cc1ccccn1)Cc1ccc(-c2ccn[nH]2)s1", "note": "(stereo not given)", "Percent Effect": 0.2436}
{"smiles": "CNC(=O)COc1ccccc1CNCc1c(C)noc1C", "Percent Effect": -55.32}
{"smiles": "COc1ccccc1C1(CNc2ncc(S(N)(=O)=O)s2)CC1", "Percent Effect": -5.545}
{"smiles": "CC(C)n1cc2cc(NC(=O)CCS(C)(=O)=O)ccc2n1", "Percent Effect": -1.641}
{"smiles": "O=C(c1ccc[nH]1)N1C[C@H](OCc2ccccn2)[C@H]2COC[C@H]21", "Percent Effect": 111.2}
{"smiles": "Cc1nc(CSCCC(=O)NCc2ccc(-n3cncn3)nc2)cs1", "Percent Effect": 103.5}
{"smiles": "CN(C)c1ncnc2c1CCN(Cc1nccs1)CC2.O=C(O)C(F)(F)F", "Percent Effect": 13.78}
{"smiles": "COc1ccc(CCNc2cc(-c3nc(C)no3)ccn2)cc1OC", "Percent Effect": -4.716}
{"smiles": "CS(=O)(=O)N1CC2(CCN(C3COC3)C2)Cc2ccccc21", "note": "(stereo not given)", "Percent Effect": 109.7}
{"smiles": "CN(C)[C@@H]1CCN(c2ncccn2)[C@H]1Cc1ccccc1", "Percent Effect": -9.311}
{"smiles": "COCc1nc(C2CC2)nn1-c1ccccc1Cl", "Percent Effect": -16.97}
{"smiles": "CCOCC(=O)N1CCC2(CC1)COC(COCc1ccccn1)C2.O=C(O)C(F)(F)F", "note": "(stereo not given)", "Percent Effect": -4.838}
{"smiles": "COCc1n[nH]c2c1CN(C(=O)c1ccncc1)C2.O=C(O)C(F)(F)F", "Percent Effect": -2.458}
{"smiles": "CS(=O)(=O)N1C[C@H](NC(=O)c2ccno2)[C@@H]2OCCC[C@@H]21", "Percent Effect": 97.34}
{"smiles": "CC(C)Oc1ccc(C(=O)N2CCC(Nc3cccnn3)CC2)cn1", "Percent Effect": 123.7}
{"smiles": "CN1CCCc2cc(CNC(=O)c3ccc(NC4CC4)nc3)ccc21", "Percent Effect": -0.6873}
{"smiles": "Cc1ccc(Cl)cc1S(=O)(=O)NCc1cnc(N(C)C)n1C", "Percent Effect": -1.472}
{"smiles": "O=C(c1ccncc1)N1CCc2[nH]nc(Nc3ccccc3)c2C1", "Percent Effect": 110.2}
{"smiles": "O=C(NCc1cccnc1N1CCCC(O)C1)c1ccc2[nH]nnc2c1", "note": "(stereo not given)", "Percent Effect": 86.94}
{"smiles": "O=C(c1ccc(Cl)cc1)N1CC2(CCNC2)OCc2ccccc21", "note": "(stereo not given)", "Percent Effect": 113.7}
{"smiles": "O=C(O)C(F)(F)F.O=C(O)[C@]12CCCN(Cc3ccoc3)C[C@H]1CN(c1ncccn1)C2", "Percent Effect": 0.4182}
{"smiles": "Cc1ccc(F)cc1NC(=O)CCn1cncn1", "Percent Effect": -7.237}
{"smiles": "COc1cc(CNCc2ccnc(N3CCOCC3)c2)cc(Cl)c1OC", "Percent Effect": -1.055}
{"smiles": "CO[C@H]1C[C@@H](O)C12CCN(CCOc1ccc(Cl)cc1)CC2", "Percent Effect": 86.28}
{"smiles": "CN(Cc1ccncc1)C(=O)NCc1cn(-c2ccccc2)nn1", "Percent Effect": -7.371}
{"smiles": "COc1ccc(CN2CC(O)CN(C(=O)C3CCC3)CC2=O)cc1", "note": "(stereo not given)", "Percent Effect": 125.6}
{"smiles": "O=C(c1cccnc1)N1CCc2onc(CN3CCCC3)c2C1", "Percent Effect": -1.696}
{"smiles": "CNC(=O)C1(CCCc2cccnc2)CCCCN1", "note": "(stereo not given)", "Percent Effect": -7.533}
{"smiles": "O=C(c1ccc(C(F)(F)F)cc1)N1C[C@@H](CN2CCCCC2)[C@@H](CO)C1", "Percent Effect": -17.56}
{"smiles": "CCN1CCC2(CC1)CC(NC(=O)c1csnn1)c1ccccc1O2.O=C(O)C(F)(F)F", "note": "(stereo not given)", "Percent Effect": -74.83}
{"smiles": "Cc1cc(C(=O)NC2(C#N)CCCC2)c(C)n1-c1cccnc1", "Percent Effect": -8.526}
{"smiles": "Cc1ccnc(NC(=O)CCNC(=O)c2ccccc2Cl)c1", "Percent Effect": 8.062}
{"smiles": "CCN(C(=O)Cc1ccc(NCc2nccn2C)cc1)c1ccccc1", "Percent Effect": -5.228}
{"smiles": "NCCN1CCC(c2nnc(Cn3ccnc3)n2C2CC2)CC1", "Percent Effect": 3.949}
{"smiles": "COCC1CC2(CCN(C(=O)C3CCSCC3)CC2)CO1", "note": "(stereo not given)", "Percent Effect": -14.44}
{"smiles": "CN(CCC(O)c1ccccc1)c1cc(N2CCOCC2)ncn1", "note": "(stereo not given)", "Percent Effect": 3.711}
{"smiles": "Cc1cc(-c2cnc(NC3CC3)nc2-c2ccco2)on1", "Percent Effect": 84.65}
{"smiles": "COc1ccc(OC)c(-n2c(COC(C)C)n[nH]c2=O)c1", "Percent Effect": -3.997}
{"smiles": "Cc1ccc(C(=O)NCC(O)CN2CCCC2=O)cc1Cl", "note": "(stereo not given)", "Percent Effect": 2.235}
{"smiles": "O=C(CSc1ccncc1)N1C[C@H]2CC[C@@H]1CN(Cc1cccnc1)C2", "Percent Effect": 5.846}
{"smiles": "OC(CN1CCC(c2ccn[nH]2)CC1)c1ccc(F)cc1", "note": "(stereo not given)", "Percent Effect": 112.6}
{"smiles": "CC[C@H]1CN(C(=O)c2cccnc2)CC[C@H]1CC(=O)NCCOC", "Percent Effect": -6.846}
{"smiles": "O=C(COC1CCOC1)N(CC(F)F)c1cccc(Cl)c1", "note": "(stereo not given)", "Percent Effect": -1.811}
{"smiles": "COCC(C)(O)CNC(=O)COc1ccccc1OC", "note": "(stereo not given)", "Percent Effect": 1.741}
{"smiles": "CN1CC(Oc2ccccc2)=NC(SCC(=O)c2ccccc2)=N1", "Percent Effect": 31.32}
